This is part of a sample that, as a whole, favours compounds with a hit. Of some 83,000 tested, about 20% had one in any assay.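 A percent growth of 40 corresponds to 60% growth inhibition; 0 means no net growth; -100 means all cells died. Active threshold: below 10.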 Values without a mark were called inactive. Activity calls are given as the source filed them.

In this assay the test system is HL-60(TB) leukemia. The experiment in a line: NCI-60 one-dose screen, 48 h (100 = growth as untreated, 0 = no growth, -100 = all killed). The settings on record: 10 µM unless noted.
Turning to `CCCCNc1ccc2c3c(cccc13)C(=O)N(c1cccc(-c3nn(-c4ccccc4)cc3-c3nc4ccccc4s3)c1)C2=O`, the growth was 106%.
To `CC1=N/C(=C\c2ccc(N(C)C)cc2)C(=O)N1CCc1ccc(S(N)(=O)=O)cc1` belongs 102%; to `CCOC(=O)N/C(=C1/OCCN1C)[P+](c1ccccc1)(c1ccccc1)c1ccccc1`, 29.9%.
To `O=C(/C=C/Nc1ccc(F)cc1F)c1ccc2c(c1)Nc1ccccc1S2` belongs 26.9%; to `COc1cc(C2CC(c3ccccc3)=Nc3c(N)nc(N)nc3N2)ccc1Oc1nc(NCCO)nc(N2CCOCC2)n1` (stereo not given), 93.5%.
For `COc1ccc(C(=O)COc2ccc(NC(=O)Nc3ccccc3)cc2)cc1`, the growth is 91.6%.
Turning to `COc1ccc2[nH]cc(/C=N/Nc3cccc(Cl)n3)c2c1`, the growth was 23.7%.
The result for `O=C(Nc1nc2ccc([N+](=O)[O-])cc2s1)Nc1cc(Cl)ccc1I` reads -47.7% (active); that for `O=C(O)c1ccc(-c2ccc(/C=N/NC(=O)c3[nH]c4ccc(Br)cc4c3-c3ccccc3)o2)cc1`, -18.5% (active); that for `Cn1cc(-c2cc3nc(-c4c[nH]c5ccc(Br)cc45)cc(N)n3n2)c2ccccc21`, -45.3% (active).
As to `CC1=C(C(=O)OCc2ccccc2)C(c2ccc(-n3cncn3)cc2)n2c(nc3ccccc32)N1` (stereo not given), the growth was 8.84% (active).
The result for `COc1cc(CNC(=O)C[C@H](C)CCC=C(C)C)ccc1OCc1cn(-c2ccccc2Cl)nn1` reads 41.1%.
For the molecule `COCOc1ccc2c(=O)c(C)c(C(=O)N[C@@H](Cc3ccccc3)C(O)C(=O)NCCc3ccc(OC)cc3)oc2c1` (stereo not given in full), the growth is 102%.
For the molecule `COc1cc2c(c(OC)c1OC)C(=O)CC(c1cccc(NC(=O)c3cccc(N)c3)c1)O2` (stereo not given), the growth is 86.4%.
With `CCCSc1nc(NCCc2c[nH]c3ccccc23)c(C#N)c(-c2ccccc2)n1`, the growth is 70.4%.
Take `O=C1CCC(N2Cc3cc(NC(=O)COc4ccccc4)ccc3C2=O)C(=O)N1` (stereo not given): the growth was 6.3% (active).
With `O=C(COc1ccc(NC(=O)Nc2ccc(Cl)c(Cl)c2)cc1)N=Nc1c(O)[nH]c2ccccc12`, the growth was 40.1%.
Regarding `COc1ccccc1C(=O)NNC(=O)CSc1nc2c(c(=O)[nH]1)CCCC2`, the growth is 100%.
Take `CCOc1ccc(C(=O)NC(=S)Nc2ccc(S(N)(=O)=O)cc2)cc1`: the growth was 103% [100 µM].
`CC1=C(C#N)C2=NNCC(c3ccccc3)=NN2C(c2ccccc2)=C1`: the growth is 138%.
Turning to `COc1ccc(-c2ccnc(SCc3cc4cc(Cl)ccc4[nH]c3=O)n2)cc1`, the growth is 120%.
Regarding `S=C(NCCc1ccccc1)Nc1ccc(OCc2nc3ccccc3[nH]2)cc1`, the growth is 100%.
With `Nc1ccc(-c2ccc3ncnc(N4CCc5cc(F)c(Cl)cc54)c3c2)cn1`, the growth was 22.8%.
The result for `COc1ccc(C(=O)/C=C/c2ccc(Oc3nc(Nc4ccc(F)cc4)nc(N(C)C)n3)c(OC)c2)cc1` reads 48.1%.
In the case of `COc1cc(/C=N/NC(=O)c2ccc(OCc3nc4ccc(C)cc4[nH]3)cc2)cc(OC)c1OC`, the growth is 33.5%.
The result for `COc1ccccc1[C@H]1C(C(=O)c2ccc(Cl)cc2)C2(N[C@@H]1c1ccccc1)C(=O)Nc1ccc(Cl)cc12` (stereo not given in full) reads -25.1% (active).
The result for `O=C(NNC(=O)c1ccc(OCc2nc3ccc(Cl)cc3[nH]2)cc1)Nc1ccc(Cl)c(C(F)(F)F)c1` reads 74.8%.
Take `COc1cc(CNC(=O)/C=C/c2ccc3c(c2)OCO3)ccc1OCc1cn(-c2cccc(C(F)(F)F)c2)nn1`: the growth is 69.7%.
With `COc1cc(C2C(C(=O)OCc3ccccc3)=C(C)Nc3nc4ccccc4n32)cc(OC)c1OC` (stereo not given), the growth is 16.1%.
`CN(C)c1ccnc(CNCCSC2(c3ccc(C(F)(F)F)cc3)c3ccccc3CCc3ccccc32)c1`: the growth was -41.9% (active).
For `CCCCCCCCCc1ccc(C(=O)Nc2cc(C)ccc2C(=O)OC)cc1`, the growth is 97.1%.
As for `CC1=C2C(=C[C@@](C)(COCOCCCl)[C@@H]2O)C(=O)[C@](C)(O)C12CC2`, the growth is -31.8% (active).
The result for `N#Cc1c(-c2ccc(Cl)cc2)cc(-c2ccccc2)nc1OCc1ccccc1` reads 77.3%.
Turning to `COc1ccc(/C=C/C(=O)c2ccc(S(=O)(=O)NCCNc3nc(Nc4ccc(F)cc4)nc(N(C)C)n3)cc2)cc1`, the growth was 17.2%.
In the case of `O=C1c2cccc3c(N4CCN(Cc5ccccc5)CC4)ccc(c23)C(=O)N1c1cccc(-c2nn(-c3ccccc3)cc2-c2nc3ccccc3s2)c1`, the growth was 105%.
As to `N/C(=N\c1nc2ccc([N+](=O)[O-])cc2s1)NC(=O)Nc1ccccc1Cl`, the growth was 67.3%.
For `COc1ccc2[nH]c(O)c(N=Nc3nc(-c4ccccc4)cs3)c2c1`, the growth is 71.6%.
Consider `CCN(CC)c1ccnc(CNCCSC(c2ccccc2)(c2ccccc2)c2ccc(OC)cc2)c1`, for which the growth was -34.3% (active).
The result for `CC1(C)CC[C@]2(C(=O)O)CC[C@]3(C)C(=CCC4[C@@]5(C)C[C@@H](O)[C@@H]6OC(c7cccc(Br)c7)OC[C@@]6(C)C5CC[C@]43C)C2C1` (stereo not given in full) reads 7.87% (active).
Turning to `O=C(/C=C1\C(=O)N(Cc2ccccc2)c2ccccc21)c1cc2ccccc2oc1=O`, the growth is 93%.

Values taken from PubChem BioAssay (NCI).
